# Rows were chosen to be rich in hits. Some 1% of all compounds tested hit in one or more screens of this group.
# Cardiac RTF inh: cardiac RTF calcium desensitization. IANBD-labeled cardiac RTF, Ca2+ fluorescence. P19429+P45379. 340,000 compounds, 0.12% hits. inhibition, % at 7.15 µM;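 active = inhibition above the mean inhibition of all tested compounds plus 3 SD, cut at about 17% in these data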;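 note: assay run at fixed EC70 calcium of 1.6 mM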
# LANA DNA inh: inhibitors of KSHV LANA C-terminal domain DNA binding; MBP-C-LANA/FAM-LBS DNA binding, fluorescence polarization; inhibition, % at 9 µM; 340,000 compounds, 0.078% hits; AID 504423;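 active = highest replicate inhibition at or above 60% at 9 µM, even if other replicates fall short; inactive = all replicates below 60% inhibition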
# Keap1-Nrf2 PPI: disrupts human Keap1 binding to Nrf2 peptide; Keap1 Kelch-Nrf2 peptide fluorescence polarization, 1536-well; inhibition, % at 9.4 µM; 340,000 compounds, 0.15% hits; in the data active = inhibition above about 12%;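 note: human Keap1 Kelch domain with fluorescein labeled Nrf2 9mer peptide probe; higher means more block of Keap1 binding to Nrf2 peptide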
# Target sequence (Q14145 whole entry, looked up, the tested form may be a part): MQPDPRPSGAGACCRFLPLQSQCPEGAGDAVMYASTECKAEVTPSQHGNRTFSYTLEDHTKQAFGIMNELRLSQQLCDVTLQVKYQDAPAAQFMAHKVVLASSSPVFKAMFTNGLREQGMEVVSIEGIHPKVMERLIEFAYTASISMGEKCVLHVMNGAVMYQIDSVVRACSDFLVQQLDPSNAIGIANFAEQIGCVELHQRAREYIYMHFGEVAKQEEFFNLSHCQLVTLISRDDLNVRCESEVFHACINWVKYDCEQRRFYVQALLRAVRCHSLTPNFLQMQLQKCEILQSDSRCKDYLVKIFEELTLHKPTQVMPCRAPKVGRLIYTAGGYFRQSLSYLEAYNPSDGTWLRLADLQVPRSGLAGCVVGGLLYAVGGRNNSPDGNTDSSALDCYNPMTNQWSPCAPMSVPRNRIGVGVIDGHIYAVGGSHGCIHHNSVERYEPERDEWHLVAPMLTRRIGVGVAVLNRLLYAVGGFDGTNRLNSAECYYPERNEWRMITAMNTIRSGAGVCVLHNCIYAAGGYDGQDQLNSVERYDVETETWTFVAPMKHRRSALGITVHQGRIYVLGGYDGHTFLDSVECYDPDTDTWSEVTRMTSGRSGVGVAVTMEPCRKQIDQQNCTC
# RTF Ca sens act: cardiac RTF calcium sensitization; P19429+P45379; IANBD-labeled TnC RTF fluorescence at EC20 calcium; 0% EC20 calcium, 100% full calcium; activation, % at 7.2 µM; 340,000 compounds, 0.24% hits;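 active = activation above the mean over all tested compounds plus 3 SD, cut at about 30% in these data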;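 note: rise in fluorescence read as greater calcium sensitivity of cardiac thin filaments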
# LANA-H2B inh: blocks KSHV LANA binding to histone H2A/H2B; Q9QR71; cell-free LANA-H2A/H2B peptide, fluorescence polarization; inhibition, % (concentration not given with the values); 320,000 compounds, 0.6% hits; AID 2629; in the data active = inhibition mostly above about 10%, no sharp cut-off; inactive = mostly below about 6.7%
# RTF Ca inh conf: confirmation of inhibitors of cardiac thin filament calcium sensitivity. 360 compounds, 8% hits. reconstituted cardiac thin filaments, calcium sensitivity fluorescence. AID 504635. shares compounds with Cardiac RTF inh. inhibition, % at 7.15 µM; in the data active = inhibition above about 18%
# DNA intercal 2: DNA intercalation in C-LANA counter-screen. shares compounds with LANA DNA inh. Acridine orange-DNA displacement, fluorescence polarization. AC50, µM (top dose mostly 35 µM). 20 tested, under 10 active. AID 588364;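 active = signal drop with an AC50 no more than ten times the top valid dose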
# Keap1 TSA: binds and thermally shifts human Keap1 Kelch domain. shares compounds with Keap1-Nrf2 PPI. Keap1 Kelch thermal shift, delta Tm; stronger effect = higher value. max delta Tm, degrees C. 400 compounds, 8% hits. AID 651823; in the data active = max delta Tm above about 0.48 degrees C
# Dye-only ctr: counter-screen for Keap1 thermal shift hits: dye-only artifacts; shares compounds with Keap1-Nrf2 PPI; Sypro Orange dye-only thermal melt, no protein, delta Tm; top dose 26 µM; delta Tm, degrees C (no concentration beside the values); 140 tested, under 10 active;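 active = at highest dose tested, delta Tm positive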
# A number is an active result; – = inactive; · = no result shown.
SMILES,Cardiac RTF inh,LANA DNA inh,Keap1-Nrf2 PPI,RTF Ca sens act,LANA-H2B inh,RTF Ca inh conf,others
O=C1c2ccccc2[C@@H]2C[C@@H](O)[C@H](Nc3cccc(Cl)n3)CCN12,–,–,–,–,·,·,
Cn1nnnc1Sc1ccc(C(=O)O)cc1[N+](=O)[O-],–,–,–,–,–,·,
O=C(NCc1ccccn1)c1ccc(OC2CCN(Cc3ccccc3)CC2)cc1,–,–,–,–,–,·,
Cc1ccc(NC2(C(F)(F)F)N=C(c3ccccc3)NC2=O)nc1 (stereo not given),–,–,–,–,–,·,
CCOc1cc(N2CCOCC2)c(OCC)cc1NC(=O)CSc1nnc(N)s1,–,–,–,–,–,·,
COC(=O)c1ccccc1NC(=O)CCS(=O)(=O)c1ccc(Br)cc1,–,–,–,–,·,·,DNA intercal 2=–
CCc1ccc(S(=O)(=O)Nc2cc(SCC(=O)O)c(O)c3ccccc23)cc1,–,–,–,–,–,·,
COc1ccc(C(=O)NNC(=O)C23CC4CC(CC(C4)C2)C3)c(OC)c1,–,–,–,–,–,·,
O=C(N/N=C/c1cccc(F)c1)c1cc(-c2ccco2)nc2ccccc12,17,–,–,–,–,–,
CC(C)C(C(=O)O)N1C(=O)/C(=C/C=C/c2ccco2)SC1=S (stereo not given),83,107,13,–,–,40,Keap1 TSA=0.91
CC(O)c1nc2ccccc2n1CCCCOc1ccccc1 (stereo not given),21,–,–,–,–,–,
Cn1c(SCC(=O)N2c3ccccc3Sc3ccccc32)nc2ccccc21,19,–,–,–,–,–,
O=C1/C(=C/c2ccco2)Oc2c1ccc(O)c2CN1CCCCC1,–,66,–,–,–,·,DNA intercal 2=30µM
CSCC[C@H](NS(=O)(=O)c1ccc(C)cc1)C(=O)N1CCC(C(=O)N[C@@H](Cc2ccc(O)cc2)C(=O)O)CC1,–,–,–,–,–,·,
O=C(O)C1Nc2ccc(Br)cc2C2C=CCC12 (stereo not given),60,69,–,–,–,–,DNA intercal 2=–
O=C(CN1CCCCC1)NC(=O)NC1CCCCC1,–,–,–,–,–,·,
CC(O)C(NS(=O)(=O)c1ccc(Cl)cc1)C(=O)OCC(=O)N1CCN(c2ccccc2)CC1 (stereo not given),–,–,–,–,–,·,
O=C1CCCc2c1cnc1ncnn21,18,–,–,–,–,–,
CSc1nc(-c2ccccc2)cc(C)c1C#N,18,–,–,–,–,–,
CC1CCCN(C(=O)Cn2nnc(-c3ccc(S(C)(=O)=O)cc3)n2)C1 (stereo not given),–,–,–,–,–,·,
O=C(O)CN1C(=O)/C(=C\c2ccc(OC(=O)c3ccco3)cc2)SC1=S,–,–,–,–,–,·,
CCC(=O)Oc1ccc2c(c1)O/C(=C\c1ccco1)C2=O,·,–,–,·,–,·,DNA intercal 2=–
O=C(CSCC(=O)Nc1ccccc1)N/N=C/c1c(O)ccc2ccccc12,–,–,12,–,–,·,Keap1 TSA=–;Dye-only ctr=–
COCCN(CC(=O)Nc1cccc(C)c1C)C(=O)C1CCN(S(=O)(=O)c2ccccc2)CC1,–,–,–,–,·,·,
O=C(Cn1cnc2cc([N+](=O)[O-])ccc2c1=O)Nc1cccc(S(=O)(=O)N2CCCCC2)c1,–,–,–,–,·,·,
SMILES,Cardiac RTF inh,LANA DNA inh,Keap1-Nrf2 PPI,RTF Ca sens act,LANA-H2B inh,RTF Ca inh conf,others
C#CCNC(=O)C1=C[C@H](c2ccc(Br)cc2)C[C@H](OCCCCO)O1,–,–,–,–,–,·,
CCc1cc(C(=O)N/N=C/c2ccc(OC)cc2)c2ccccc2n1,18,–,–,–,–,–,
CNS(=O)(=O)c1ccc2c3c(cccc13)C(=O)N2C,–,–,32,–,–,·,Keap1 TSA=–
CCOC(=O)C1(CC2CCCCO2)CCN(S(=O)(=O)c2cccc(F)c2)CC1 (stereo not given),–,–,–,–,–,·,
O=C(CNC(=O)c1cccc(F)c1)N/N=C/c1cccc([N+](=O)[O-])c1,–,–,–,–,–,·,
CCN1CCN(CC(=O)Nc2cc(C(F)(F)F)ccc2OCCOC)CC1,–,–,–,–,–,·,
Cc1ccc(N2C(=O)N(CC(=O)Nc3ccc(C)cc3[N+](=O)[O-])C(=O)C2C)cc1 (stereo not given),–,–,–,–,–,·,
CC1CCCCN1C(=O)Cn1cnc2cc([N+](=O)[O-])ccc2c1=O (stereo not given),18,–,–,–,–,–,
Cc1ccc(N2CC(C(=O)N3CCN(c4ccccc4)CC3)CC2=O)cc1 (stereo not given),17,–,–,–,–,–,
COc1ccc(/C=C2\SC(=S)N(CCC(=O)NC3CCCC3)C2=O)cc1OC,–,–,–,–,–,·,
CCCNC(=O)CSc1nccn1Cc1ccc(OC)cc1,18,–,–,–,–,–,
CSc1ccc(/C=N/Nc2cccc(C(=O)O)c2)cc1,26,78,–,–,·,–,DNA intercal 2=–
Cn1c(=O)c2c(nc(OC3CCCC3)n2C)n(C)c1=O,–,–,–,–,·,·,
Cc1ccc(NC(=O)COC(=O)/C=C/c2cccc(Cl)c2)cc1S(=O)(=O)N1CCOCC1,22,–,–,–,–,–,
Cc1ccc(C(=O)N2CCN(c3ccc(NC(=O)Cc4ccccc4)cc3)CC2)cc1,18,–,–,–,–,–,
CC(=O)Oc1ccc(C)cc1-n1nc2ccccc2n1,20,–,–,–,–,–,
Cc1ccc(-c2nc(C(F)(F)F)cc(=O)[nH]2)cc1,–,–,–,–,–,·,
NS(=O)(=O)c1cc(C(=O)NC2CCSc3ccccc32)ccc1Cl (stereo not given),31,90,20,–,–,–,Keap1 TSA=–;Dye-only ctr=–
CCc1noc(C)c1C(=O)Nc1ccccc1C(C)(C)C,–,–,–,–,–,·,
CN=c1scc(-c2cccs2)n1/N=C/c1ccccc1O,17,–,–,–,–,–,
Cc1ccccc1-n1c(SCC(=O)Nc2ccccc2)nc2nc3c(cc2c1=O)CCCC3,–,–,–,–,–,·,
O=S(=O)(O)c1ccc(O)c2cc(Nc3ccccc3)ccc12,105,120,25,–,·,50,Keap1 TSA=0.97
CCOc1cccc(C2C(C(=O)c3ccc(C)o3)=C(O)C(=O)N2Cc2ccncc2)c1 (stereo not given),–,–,–,–,–,·,
COc1ccc(CSc2n[nH]c(C)n2)cc1[N+](=O)[O-],–,–,–,–,–,·,
CC1=NN(c2cccc(C(=O)O)c2)C(=O)/C1=C\C=C\c1ccco1,35,92,–,–,–,–,DNA intercal 2=–
O=C(O)CCCCCn1c(SCC(=O)c2ccc(O)c(O)c2)nc2ccsc2c1=O,–,–,–,–,–,·,DNA intercal 2=–

# High-throughput results from PubChem BioAssay.
